Screen size: about 5,500 compounds; about 2,000 (36%) were called active. Not shown: some 18% with an inconclusive outcome. No stated cut-off is given here; in the data, active means normalized growth mostly below about 0.91 (no sharp cut-off); inconclusive means no clear call, values can overlap the other calls; inactive means mostly above about 0.92. This is one part of the list.
Experiment: chemical genetic growth profiling, strain panel (AID 1159580);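 further: tested at 20 µM; growth read once vehicle control cultures reached saturation at 30 °C; 1 = growth at the plate median or of vehicle wells; lower values mean less growth of the strain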
Details: S. cerevisiae deletion strains, growth OD

Measured: normalized growth

CC(=O)Nc1cccc(O)c1
inactive: locus YAL013W, strain DEP1, active compounds read low 1 | locus YAL021C, strain ccr4, active compounds read low 1.01 | locus YAL026C, strain drs2, active compounds read low 1.03 | locus YAL030W, strain snc1, active compounds read low 1.01 | locus YBL061C, strain skt5, active compounds read low 1.01 | locus YBR009C, strain hhf1, active compounds read low 0.984 | locus YBR021W, strain FUR4, active compounds read low 1.01 | locus YBR023C, strain chs3, active compounds read low 1.03 | locus YBR171W, strain sec66, active compounds read low 1.02 | locus YBR229C, strain ROT2, active compounds read low 1.01 | locus YBR231C, strain swc5, active compounds read low 1 | locus YBR279W, strain paf1, active compounds read low 1.02 | locus YCL011C, strain gbp2, active compounds read low 1.04 | locus YCL016C, strain dcc1, active compounds read low 1.05 | locus YCL029C, strain bik1, active compounds read low 0.993 | locus YCL061C, strain MRC1, active compounds read low 1.01 | locus YCL069W, strain vba3, active compounds read low 1.01 | locus YCR088W, strain abp1, active compounds read low 1.02 | locus YDL005C, strain med2, active compounds read low 1.02 | locus YDL035C, strain GPR1, active compounds read low 0.992 | locus YDL040C, strain nat1, active compounds read low 0.999 | locus YDL074C, strain BRE1, active compounds read low 1.02 | locus YDL101C, strain DUN1, active compounds read low 1.02 | locus YDL134C, strain PPH21, active compounds read low 0.983 | locus YDL185W, strain tfp1, active compounds read low 0.993 | locus YDL192W, strain arf1, active compounds read low 1.01 | locus YDR001C, strain nth1, active compounds read low 1.01 | locus YDR069C, strain doa4, active compounds read low 1.03 | locus YDR101C, strain arx1, active compounds read low 0.989 | locus YDR137W, strain rgp1, active compounds read low 1.03 | locus YDR150W, strain NUM1, active compounds read low 0.998 | locus YDR159W, strain sac3, active compounds read low 0.954 | locus YDR162C, strain NBP2, active compounds read low 0.999 | locus YDR195W, strain ref2 0.986 | locus YDR297W, strain sur2, active compounds read low 0.998 | locus YDR318W, strain mcm21, active compounds read low 1.01 | locus YDR334W, strain swr1, active compounds read low 1.02 | locus YDR335W, strain msn5, active compounds read low 1.01 | locus YDR388W, active compounds read low 0.998 | locus YDR392W, strain spt3, active compounds read low 0.99 | locus YDR502C, strain sam2, active compounds read low 0.986 | locus YEL003W, strain gim4, active compounds read low 1 | locus YEL037C, strain rad23, active compounds read low 1 | locus YEL061C, strain CIN8 (second series), active compounds read low 1 | locus YEL061C, strain CIN8, active compounds read low 1.01 | locus YER015W, strain faa2, active compounds read low 1.02 | locus YER016W, strain bim1, active compounds read low 1.03 | locus YER110C, active compounds read low 1 | locus YER111C, strain swi4, active compounds read low 1.01 | locus YER155C, strain BEM2 (second series), active compounds read low 0.999 | locus YER155C, strain BEM2, active compounds read low 1.01 | locus YER167W, strain BCK2, active compounds read low 1 | locus YFR010W, strain ubp6, active compounds read low 0.994 | locus YGL078C, strain dbp3, active compounds read low 0.994 | locus YGL086W, strain mad1, active compounds read low 0.99 | locus YGL167C, strain pmr1, active compounds read low 1.01 | locus YGL173C, strain kem1, active compounds read low 0.987 | locus YGL227W, strain vid30, active compounds read low 1.02 | locus YGL240W, strain doc1, active compounds read low 0.977 | locus YGL248W, strain PDE1, active compounds read low 1.02 | locus YGL253W, strain hxk2, active compounds read low 1.04 | locus YGR078C, strain PAC10, active compounds read low 1.01 | locus YGR135W, strain pre9, active compounds read low 1.02 | locus YGR252W, strain gcn5, active compounds read low 1 | locus YHR013C, strain ard1, active compounds read low 1.04 | locus YHR027C, strain rpn1, active compounds read low 1.01 | locus YHR030C, strain SLT2, active compounds read low 1 | locus YHR079C, strain IRE1 (second series), active compounds read low 0.997 | locus YHR094C, strain hxt1, active compounds read low 0.997 | locus YHR129C, strain ARP1, active compounds read low 1.01 | locus YHR142W, strain chs7, active compounds read low 1.04 | locus YHR200W, strain rpn10, active compounds read low 0.996 | locus YIL066C, strain RNR3, active compounds read low 1 | locus YIL073C, strain SPO22, active compounds read low 1.02 | locus YIL125W, strain kgd1, active compounds read low 0.994 | locus YIR030C, strain dcg1, active compounds read low 0.991 | locus YJL092W, strain hpr5, active compounds read low 1.01 | locus YJL095W, strain BCK1 (second series), active compounds read low 1.03 | locus YJL095W, strain BCK1, active compounds read low 1.03 | locus YJL115W, strain asf1, active compounds read low 1.02 | locus YJL129C, strain trk1, active compounds read low 1.04 | locus YJL134W, strain LCB3, active compounds read low 1.02 | locus YJL154C, strain vps35, active compounds read low 1.01 | locus YJL164C, strain tpk1, active compounds read low 1.03 | locus YJL166W, strain qcr8, active compounds read low 0.982 | locus YJL168C, strain set2, active compounds read low 1.02 | locus YJL187C, strain SWE1 (second series), active compounds read low 1.02
